Results filed as inconclusive are left out. Activity calls are given as the source filed them. Rule for the calls, unless noted: active = hit-call score of the fitted dose curve at least 0.9, where 1 is the maximum; inactive = score below 0.9.
Experiments:
[1] = ATG_TCF_b_cat_CIS: Attagene CIS-FACTORIAL HepG2 Assay for human T-Cell-Factor with beta-catenin (TCF/b-cat) (AID 2282965); conditions: HepG2 TCF/beta-catenin cis-reporter transcription, actives raise or lower the signal
Summary of the method: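 Cells of the HepG2 line carry transiently transfected reporter units whose promoters respond to endogenous factors. Twenty-four hours post-dosing, reporter mRNA induction is measured by fluorescent RT-PCR and capillary electrophoresis, with DMSO as baseline.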

[2] = ATG_TAL_CIS: Attagene CIS-FACTORIAL HepG2 Assay for human TAL Basal Promoter (AID 2282966); conditions: HepG2 Attagene cis-factorial TAL promoter reporter; actives raise or lower the signal;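 note: background control endpoint measuring basal TAL promoter reporter mRNA not a specific factor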
Summary of the method: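 HepG2, transient MRTU transfection, 24 h compound exposure; RNA → oligo(dT) RT → PCR → 6-FAM primer extension → HpaI digest → CE fluorescence. Bidirectional curve fit vs DMSO. Background-control readout.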

[3] = ATG_TGFb_CIS: Attagene CIS-FACTORIAL HepG2 Assay for human Transforming Growth Factor (TGF) (AID 2282967); conditions: HepG2 Attagene CIS TGFb reporter, mRNA transcription; actives raise or lower the signal
Summary of the method: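 Multiplexed cis-reporter HepG2 system, 24 h treatment; mRNA induction read by fluorescence after RT-PCR and CE; DMSO negative control, bidirectional curve fitting.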

[4] = ATG_VDRE_CIS: Attagene CIS-FACTORIAL HepG2 Assay for human Vitamin D Receptor Element (VDRE) (AID 2282968); conditions: HepG2 VDRE cis-reporter transcription, actives raise or lower the signal
Summary of the method: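 Transient MRTU transfection of HepG2, 24 h compound exposure. Readout: reporter transcripts via RT-PCR and capillary electrophoresis, fluorescence. Bidirectional fit vs DMSO.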

[5] = target: X-box-binding protein 1 (Homo sapiens) (UniProt P17861); experiment: ATG_Xbp1_CIS: Attagene CIS-FACTORIAL HepG2 Assay for human X-box Binding Protein 1 (XBP1) (AID 2282972); conditions: HepG2 XBP1 cis-element reporter, Attagene multiplex; actives raise or lower the signal
Chain of X-box-binding protein 1 (Homo sapiens) (P17861 whole entry, looked up): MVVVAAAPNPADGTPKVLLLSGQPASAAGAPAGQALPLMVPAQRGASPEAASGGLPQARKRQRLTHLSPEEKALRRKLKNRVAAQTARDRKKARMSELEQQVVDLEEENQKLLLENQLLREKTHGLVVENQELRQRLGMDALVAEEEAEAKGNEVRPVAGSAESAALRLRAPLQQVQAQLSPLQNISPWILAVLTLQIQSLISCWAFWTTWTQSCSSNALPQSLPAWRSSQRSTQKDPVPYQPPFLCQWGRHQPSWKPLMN
Summary of the method: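 Human hepatoma HepG2, cis-element reporter system, 24 h treatment; mRNA quantified by RT-PCR/CE fluorescence; fit relative to DMSO.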

[6] = ATG_GAL4_TRANS: Attagene TRANS-FACTORIAL HepG2 Assay for GAL4 (Internal Marker) (AID 2282976; active = hit-call score of the fitted dose curve at least 0.9, where 1 is the maximum); conditions: HepG2 Attagene TRANS GAL4 internal marker reporter
Summary of the method: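 RT-PCR/capillary electrophoresis readout of reporter mRNA. HepG2, transient MRTU transfection (GAL4-UAS reporters), 24 h compound exposure. Background-control endpoint, positive direction vs DMSO baseline.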

[7] = target: Oxysterols receptor LXR-alpha (Homo sapiens) (UniProt Q13133); experiment: ATG_LXRa_TRANS: Attagene TRANS-FACTORIAL HepG2 Assay for human Liver X Receptor alpha (LXRa) (AID 2282980; active = hit-call score of the fitted dose curve at least 0.9, where 1 is the maximum); conditions: HepG2 Attagene TRANS reporter, LXRa transactivation
Chain of Oxysterols receptor LXR-alpha (Homo sapiens) (Q13133 whole entry, looked up, the tested form may be a part): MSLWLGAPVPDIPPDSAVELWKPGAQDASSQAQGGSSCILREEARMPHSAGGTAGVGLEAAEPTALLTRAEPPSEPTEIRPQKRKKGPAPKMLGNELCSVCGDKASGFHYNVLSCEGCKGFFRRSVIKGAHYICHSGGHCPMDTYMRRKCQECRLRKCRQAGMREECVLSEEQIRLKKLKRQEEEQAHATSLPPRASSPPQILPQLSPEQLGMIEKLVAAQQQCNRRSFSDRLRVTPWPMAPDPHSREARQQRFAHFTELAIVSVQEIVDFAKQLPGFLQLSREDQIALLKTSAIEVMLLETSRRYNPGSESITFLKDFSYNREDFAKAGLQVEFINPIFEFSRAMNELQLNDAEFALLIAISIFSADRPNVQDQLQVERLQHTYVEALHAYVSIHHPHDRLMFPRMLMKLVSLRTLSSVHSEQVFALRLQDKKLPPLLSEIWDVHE
Summary of the method: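 Read-out: reporter transcript levels by RT-PCR plus capillary electrophoresis, fluorescence intensity. Transiently transfected HepG2, exogenous NR-GAL4 chimera, GAL4-UAS reporters; 24 h compound exposure. Activity = increase over DMSO negative control.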

[8] = target: Hepatocyte nuclear factor 4-alpha (Homo sapiens) (UniProt P41235); experiment: ATG_HNF4a_TRANS: Attagene TRANS-FACTORIAL HepG2 Assay for human Hepatocyte Nuclear Factor 4 alpha (HNF4a) (AID 2282982; active = hit-call score of the fitted dose curve at least 0.9, where 1 is the maximum); conditions: HepG2 HNF4a transactivation reporter, mRNA readout
Chain of Hepatocyte nuclear factor 4-alpha (Homo sapiens) (P41235 whole entry, looked up): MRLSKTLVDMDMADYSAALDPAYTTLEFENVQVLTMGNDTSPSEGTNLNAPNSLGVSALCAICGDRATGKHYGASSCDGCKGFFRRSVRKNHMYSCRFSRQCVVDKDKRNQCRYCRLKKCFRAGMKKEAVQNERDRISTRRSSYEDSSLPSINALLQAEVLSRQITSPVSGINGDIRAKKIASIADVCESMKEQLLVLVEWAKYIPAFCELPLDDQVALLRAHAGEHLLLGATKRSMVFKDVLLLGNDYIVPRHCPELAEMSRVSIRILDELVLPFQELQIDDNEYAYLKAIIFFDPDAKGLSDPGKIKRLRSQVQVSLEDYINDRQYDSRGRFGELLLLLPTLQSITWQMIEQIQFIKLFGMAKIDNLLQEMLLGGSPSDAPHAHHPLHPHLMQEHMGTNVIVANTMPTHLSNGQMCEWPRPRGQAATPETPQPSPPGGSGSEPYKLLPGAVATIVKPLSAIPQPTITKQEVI
Summary of the method: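 Transient MRTU transfection of HepG2, 24 h dosing. Readout: reporter mRNA via RT-PCR + capillary electrophoresis, fluorescence; activity fit upward relative to DMSO control.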

[9] = ATG_M_06_TRANS: Attagene TRANS-FACTORIAL HepG2 Assay for M06 Transcription Factor (Internal Marker) (AID 2282983; active = hit-call score of the fitted dose curve at least 0.9, where 1 is the maximum); conditions: HepG2 Attagene TRANS M06 internal marker reporter
Summary of the method: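 Read-out: fluorescent reporter cDNA fragments resolved by capillary electrophoresis after RT-PCR and HpaI cut. Source cells were HepG2 carrying transfected multi-reporter GAL4 constructs, dosed 24 h. Increase over DMSO control analysed.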

[10] = target: Nuclear receptor subfamily 4 group A member 2 (Homo sapiens) (UniProt P43354); experiment: ATG_NURR1_TRANS: Attagene TRANS-FACTORIAL HepG2 Assay for human Nuclear Receptor Related Protein 1 (NURR1) (AID 2282985; active = hit-call score of the fitted dose curve at least 0.9, where 1 is the maximum); conditions: HepG2 Attagene TRANS reporter, mRNA readout
Chain of Nuclear receptor subfamily 4 group A member 2 (Homo sapiens) (P43354 whole entry, looked up, the tested form may be a part): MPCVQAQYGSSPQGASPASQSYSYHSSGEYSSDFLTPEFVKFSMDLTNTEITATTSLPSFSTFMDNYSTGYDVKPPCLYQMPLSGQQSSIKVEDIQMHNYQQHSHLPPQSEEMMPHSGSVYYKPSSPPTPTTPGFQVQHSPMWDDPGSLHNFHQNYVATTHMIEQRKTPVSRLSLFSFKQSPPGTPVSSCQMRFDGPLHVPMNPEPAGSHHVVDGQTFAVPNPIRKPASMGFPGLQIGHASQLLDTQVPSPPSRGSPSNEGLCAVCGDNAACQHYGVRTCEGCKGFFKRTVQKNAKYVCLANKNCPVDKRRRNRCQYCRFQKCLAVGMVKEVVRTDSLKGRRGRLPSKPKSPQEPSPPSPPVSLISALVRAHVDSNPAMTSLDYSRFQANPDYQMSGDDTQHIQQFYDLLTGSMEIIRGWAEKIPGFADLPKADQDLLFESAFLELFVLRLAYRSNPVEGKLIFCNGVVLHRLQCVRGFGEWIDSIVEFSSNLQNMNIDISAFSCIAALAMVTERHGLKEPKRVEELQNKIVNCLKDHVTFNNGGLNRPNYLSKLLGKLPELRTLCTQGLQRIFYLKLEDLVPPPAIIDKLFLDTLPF
Summary of the method: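 Read-out: reporter mRNA induction by RT-PCR plus capillary electrophoresis with fluorescence detection, after 24 h dosing of transfected HepG2 cells. Exogenous NR-Gal4 chimera activity drives GAL4-UAS reporter; activity fitted upward versus DMSO.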

[11] = target: Transcriptional activator Myb (Homo sapiens) (UniProt P10242); experiment: ATG_Myb_CIS: Attagene CIS-FACTORIAL HepG2 Assay for human Myeloblastosis (Myb) Proto-Oncogene Transcription Factor (AID 2282986); conditions: HepG2 Attagene CIS-FACTORIAL Myb reporter transcription; actives raise or lower the signal
Chain of Transcriptional activator Myb (Homo sapiens) (P10242 whole entry, looked up): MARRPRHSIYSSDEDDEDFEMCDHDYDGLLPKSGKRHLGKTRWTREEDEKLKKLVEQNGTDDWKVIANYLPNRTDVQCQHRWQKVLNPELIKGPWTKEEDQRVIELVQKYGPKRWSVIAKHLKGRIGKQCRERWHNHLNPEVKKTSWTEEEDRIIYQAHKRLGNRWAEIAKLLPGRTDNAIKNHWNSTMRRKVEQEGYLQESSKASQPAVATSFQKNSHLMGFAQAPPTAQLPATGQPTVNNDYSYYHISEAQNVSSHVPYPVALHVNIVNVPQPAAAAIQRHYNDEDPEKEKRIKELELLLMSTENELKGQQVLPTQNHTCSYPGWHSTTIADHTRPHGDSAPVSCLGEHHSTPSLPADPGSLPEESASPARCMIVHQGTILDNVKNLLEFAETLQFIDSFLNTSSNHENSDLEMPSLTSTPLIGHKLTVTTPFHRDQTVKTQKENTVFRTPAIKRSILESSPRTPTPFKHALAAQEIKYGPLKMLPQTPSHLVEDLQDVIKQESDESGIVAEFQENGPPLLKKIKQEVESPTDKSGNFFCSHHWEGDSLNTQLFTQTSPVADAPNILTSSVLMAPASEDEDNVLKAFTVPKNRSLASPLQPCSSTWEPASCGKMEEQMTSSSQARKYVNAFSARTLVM
Summary of the method: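 Endogenous transcription factor activity at a Myb-responsive cis element is reported in human liver HepG2 cells after 24 h chemical treatment. Reporter mRNA is detected by RT-PCR and capillary electrophoresis fluorescence, with DMSO as baseline.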

[12] = ATG_M_19_TRANS: Attagene TRANS-FACTORIAL HepG2 Assay for M19 Transcription Factor (Internal Marker) (AID 2282974; active = hit-call score of the fitted dose curve at least 0.9, where 1 is the maximum); conditions: HepG2 Attagene TRANS-FACTORIAL M19 internal marker reporter
Summary of the method: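 After transfection of HepG2 with GAL4-UAS-driven reporter constructs, cells are dosed for 24 h. Total RNA is reverse-transcribed, reporter sequences PCR-amplified and labelled, then HpaI-digested and sized by capillary electrophoresis.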

[13] = target: Glucocorticoid receptor (Homo sapiens) (UniProt P04150); experiment: ATG_GR_TRANS: Attagene TRANS-FACTORIAL HepG2 Assay for human Glucocorticoid Receptor (GR) (AID 2282978; active = hit-call score of the fitted dose curve at least 0.9, where 1 is the maximum;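 note: activators score as hits since higher reporter transcript over DMSO is fitted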); conditions: HepG2 Attagene TRANS GR reporter, mRNA transcription
Summary of the method: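 Multiplexed TRANS reporter system, HepG2; 24 h exposure; RNA → oligo(dT) RT → reporter-specific PCR → 6-FAM primer extension → HpaI cut → CE fluorescence. Gain-of-signal vs DMSO.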

[14] = target: Oxysterols receptor LXR-beta (Homo sapiens) (UniProt P55055); experiment: ATG_LXRb_TRANS: Attagene TRANS-FACTORIAL HepG2 Assay for human Liver X Receptor beta (LXRb) (AID 2282981; active = hit-call score of the fitted dose curve at least 0.9, where 1 is the maximum); conditions: HepG2 Attagene TRANS GAL4-LXRb reporter, mRNA
Chain of Oxysterols receptor LXR-beta (Homo sapiens) (P55055 whole entry, looked up, the tested form may be a part): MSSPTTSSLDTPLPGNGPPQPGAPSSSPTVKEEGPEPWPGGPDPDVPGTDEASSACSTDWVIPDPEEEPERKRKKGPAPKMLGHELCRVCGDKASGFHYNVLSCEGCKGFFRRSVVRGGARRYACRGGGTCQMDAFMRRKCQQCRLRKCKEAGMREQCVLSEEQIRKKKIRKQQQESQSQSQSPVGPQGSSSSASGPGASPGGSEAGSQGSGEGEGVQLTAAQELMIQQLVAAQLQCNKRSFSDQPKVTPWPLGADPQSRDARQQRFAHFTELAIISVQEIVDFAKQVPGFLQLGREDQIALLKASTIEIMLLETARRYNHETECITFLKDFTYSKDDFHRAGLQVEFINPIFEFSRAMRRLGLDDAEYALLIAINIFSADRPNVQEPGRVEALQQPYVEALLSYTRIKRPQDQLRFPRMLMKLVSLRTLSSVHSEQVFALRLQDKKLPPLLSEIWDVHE
Summary of the method: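 Readout: fluorescent reporter mRNA fragments resolved by capillary electrophoresis after RT-PCR. System: transiently transfected human HepG2, exogenous LXRb-Gal4 chimera driving GAL4-UAS reporter, 24 h dosing. Activity fitted upward against DMSO baseline.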

[15] = ATG_M_32_TRANS: Attagene TRANS-FACTORIAL HepG2 Assay for M32 Transcription Factor (Internal Marker) (AID 2282984; active = hit-call score of the fitted dose curve at least 0.9, where 1 is the maximum;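 note: transcript level of a background control reporter unit measured by RT-PCR and capillary electrophoresis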); conditions: HepG2 Attagene TRANS M32 internal marker reporter
Summary of the method: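 Read-out: fluorescent reporter cDNA fragments resolved by capillary electrophoresis after RT-PCR of total RNA. Transfected HepG2 cells were exposed to chemical for 24 h. Activity scored in the positive direction relative to DMSO.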

[16] = target: Estrogen-related receptor gamma (Homo sapiens) (UniProt P62508); experiment: ATG_ERRg_TRANS: Attagene TRANS-FACTORIAL HepG2 Assay for human Estrogen-Related Receptor gamma (ERRg) (AID 2282977; active = hit-call score of the fitted dose curve at least 0.9, where 1 is the maximum;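 note: hits increase reporter signal over DMSO so potencies reflect activators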); conditions: HepG2 Attagene TRANS reporter, ERRg transactivation
Chain of Estrogen-related receptor gamma (Homo sapiens) (P62508 whole entry, looked up, the tested form may be a part): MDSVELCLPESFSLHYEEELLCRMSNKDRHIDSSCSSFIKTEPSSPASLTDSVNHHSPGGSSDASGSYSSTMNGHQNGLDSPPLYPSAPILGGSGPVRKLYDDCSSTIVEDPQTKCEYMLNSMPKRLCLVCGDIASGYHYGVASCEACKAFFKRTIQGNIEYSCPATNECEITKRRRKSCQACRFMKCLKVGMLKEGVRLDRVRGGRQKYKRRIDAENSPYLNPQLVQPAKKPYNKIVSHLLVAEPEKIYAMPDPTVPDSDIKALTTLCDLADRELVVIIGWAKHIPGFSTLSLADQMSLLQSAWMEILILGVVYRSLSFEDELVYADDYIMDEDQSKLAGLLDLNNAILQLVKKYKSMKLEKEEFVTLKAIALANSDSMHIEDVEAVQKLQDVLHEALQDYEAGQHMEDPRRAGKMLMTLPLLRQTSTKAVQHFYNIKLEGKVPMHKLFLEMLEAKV
Summary of the method: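 Readout: fluorescent reporter-mRNA fragments resolved by capillary electrophoresis after RT-PCR and HpaI cut. Cells: transiently transfected HepG2 carrying GAL4-UAS reporters driven by exogenous NR-Gal4 chimeras, dosed 24 h. Activity fitted upward relative to DMSO baseline.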

[17] = target: Nuclear receptor subfamily 1 group I member 3 (Homo sapiens) (UniProt Q14994); experiment: ATG_CAR_TRANS: Attagene TRANS-FACTORIAL HepG2 Assay for human Constitutive Androstane Receptor (CAR) (AID 2282969; active = hit-call score of the fitted dose curve at least 0.9, where 1 is the maximum;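 note: activators raise reporter mRNA above DMSO so AC50 marks induction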); conditions: HepG2 Attagene TRANS-FACTORIAL CAR reporter
Chain of Nuclear receptor subfamily 1 group I member 3 (Homo sapiens) (Q14994 whole entry, looked up, the tested form may be a part): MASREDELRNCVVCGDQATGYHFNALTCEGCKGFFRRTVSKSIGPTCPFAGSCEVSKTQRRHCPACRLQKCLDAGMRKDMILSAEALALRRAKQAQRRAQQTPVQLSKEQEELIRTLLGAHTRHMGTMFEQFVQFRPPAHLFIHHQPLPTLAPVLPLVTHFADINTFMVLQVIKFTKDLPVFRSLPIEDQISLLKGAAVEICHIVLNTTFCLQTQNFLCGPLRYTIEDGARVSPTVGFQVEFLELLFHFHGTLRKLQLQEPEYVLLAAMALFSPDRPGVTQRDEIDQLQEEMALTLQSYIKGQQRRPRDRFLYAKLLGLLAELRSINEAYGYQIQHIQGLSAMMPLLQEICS
Summary of the method: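 Transiently transfected HepG2, multiplex TRANS reporters (CAR-Gal4 chimera driving GAL4-UAS reporter). 24 h dosing. Readout: reporter transcript by RT-PCR + capillary electrophoresis, fluorescence intensity; positive direction vs DMSO.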

[18] = target: Estrogen receptor (Homo sapiens) (UniProt P03372); experiment: ATG_ERa_TRANS: Attagene TRANS-FACTORIAL HepG2 Assay for human Estrogen Receptor alpha (ERa) (AID 2282970; active = hit-call score of the fitted dose curve at least 0.9, where 1 is the maximum); conditions: HepG2 Attagene TRANS ERa GAL4 reporter, mRNA
Chain of Estrogen receptor (Homo sapiens) (P03372 whole entry, looked up, the tested form may be a part): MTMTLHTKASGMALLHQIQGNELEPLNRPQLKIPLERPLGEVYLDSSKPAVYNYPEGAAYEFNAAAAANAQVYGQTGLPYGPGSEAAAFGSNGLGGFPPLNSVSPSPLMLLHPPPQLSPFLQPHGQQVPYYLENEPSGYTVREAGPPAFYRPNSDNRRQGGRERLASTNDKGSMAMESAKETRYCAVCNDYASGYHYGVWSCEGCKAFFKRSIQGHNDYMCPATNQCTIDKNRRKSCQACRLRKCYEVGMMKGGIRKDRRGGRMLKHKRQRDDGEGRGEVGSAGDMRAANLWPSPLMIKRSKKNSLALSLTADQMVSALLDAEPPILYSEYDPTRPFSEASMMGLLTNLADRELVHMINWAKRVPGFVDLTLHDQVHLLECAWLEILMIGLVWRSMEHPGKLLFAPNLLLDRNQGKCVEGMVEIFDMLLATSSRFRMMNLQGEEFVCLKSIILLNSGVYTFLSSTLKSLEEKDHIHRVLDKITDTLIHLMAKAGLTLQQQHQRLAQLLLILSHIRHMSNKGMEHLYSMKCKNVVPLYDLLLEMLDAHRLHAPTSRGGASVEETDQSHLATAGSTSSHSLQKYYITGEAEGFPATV
Summary of the method: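 Reporter mRNA induction after 24 hours, detected by fluorescent RT-PCR and capillary electrophoresis, gives the read-out. Cells are HepG2 transiently transfected with GAL4-UAS reporter transcription units responding to chimeric NR-Gal4. Activity is taken as gain of signal over DMSO baseline.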

[19] = target: Steroid hormone receptor ERR1 (Homo sapiens) (UniProt P11474); experiment: ATG_ERRa_TRANS: Attagene TRANS-FACTORIAL HepG2 Assay for human Estrogen-Related Receptor alpha (ERRa) (AID 2282971; active = hit-call score of the fitted dose curve at least 0.9, where 1 is the maximum); conditions: HepG2 Attagene TRANS reporter, ERRa transactivation
Chain of Steroid hormone receptor ERR1 (Homo sapiens) (P11474 whole entry, looked up, the tested form may be a part): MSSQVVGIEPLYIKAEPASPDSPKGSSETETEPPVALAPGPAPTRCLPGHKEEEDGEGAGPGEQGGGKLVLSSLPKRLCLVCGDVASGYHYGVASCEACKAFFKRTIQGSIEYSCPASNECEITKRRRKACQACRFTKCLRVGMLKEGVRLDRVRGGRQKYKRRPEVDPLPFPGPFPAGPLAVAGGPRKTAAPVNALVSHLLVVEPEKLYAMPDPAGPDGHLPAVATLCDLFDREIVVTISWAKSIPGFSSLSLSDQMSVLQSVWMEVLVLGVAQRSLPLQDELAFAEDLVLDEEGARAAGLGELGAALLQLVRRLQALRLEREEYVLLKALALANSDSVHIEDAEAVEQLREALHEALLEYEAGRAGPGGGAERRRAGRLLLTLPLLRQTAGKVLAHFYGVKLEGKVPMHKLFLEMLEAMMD
Summary of the method: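 Transfected HepG2, 24 h dosing, ERRa-Gal4 chimera driving GAL4-UAS reporter. Readout: reporter mRNA via RT-PCR plus capillary electrophoresis (fluorescence). Positive direction vs DMSO control.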

Measured: AC50

O=S(=O)(O)CCCN1CCOCC1
not listed: [12] | [13] | [14] | [15] | [16] | [17] | [18] | [19]
inactive: all other assays above

CCCOC(=O)CC
not listed: [16] | [17] | [18] | [19]
inactive: all other assays above

C=C(C)C(N)=O
inactive: [1] | [2] | [3] | [4] | [5] | [6] | [16] | [8] | [9] | [11]

NS(=O)(=O)c1cc(C(=O)O)c(NCc2ccco2)cc1Cl
inactive: [1] | [2] | [3] | [4] | [5] | [16] | [9] | [15] | [11]

CCO[Si](CC)(OCC)OCC
active: [1] 173 µM | [3] 160 µM
inactive: [2] | [4] | [5] | [6] | [8] | [9] | [10] | [11]

OCCN1CCOCC1
active: [18] 67.5 µM
not listed: [4] | [12] | [13] | [16] | [19]
inactive: all other assays above

C1CCCNCC1
inactive: [1] | [2] | [3] | [5] | [12] | [14] | [8] | [9] | [10] | [11]

CC1(C)CC(N)CC(C)(CN)C1 (centres undefined)
inactive: [1] | [2] | [3] | [5] | [14] | [8] | [9] | [15] | [10] | [11]

C=CC(=O)OCCCCCC
inactive: [1] | [2] | [3] | [5] | [7] | [14] | [15] | [10] | [11]

CC1=CCC(C(C)C)=CC1
inactive: [1] | [2] | [3] | [5] | [12] | [14] | [10] | [11]

CC(C)Cc1ccc(C(C)C(=O)O)cc1 (centres undefined)
active: [18] 36.4 µM
not listed: [4] | [7] | [9] | [13] | [14] | [17]
inactive: all other assays above

Source: PubChem BioAssay (EPA / NIEHS)
